# Bioassay records (PubChem)
# Rows were chosen to be rich in hits. Some 6.2% of all compounds tested hit in one or more screens of this group.
# HCMV inh – qHTS Assay for inhibitors of the human cytomegalovirus (HCMV); activity change, negative = inhibition, % at 57.5 µM; HFF cells, HCMV-luciferase reporter, 72 h; stronger effect = lower value; AID 1259415, 2018; 4.5% of 410,000 active; in the data active = activity change below about -60%; inconclusive = no clear call, values can overlap the other calls; inactive = above about -39%
#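 After 16 h attachment at 37C, HFF cells received test compound and HCMV-luciferase (1 PFU/cell); reporter luminescence read 72 h later, data normalized against buffer-only and known inhibitor Salinomycin.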
# Lassa entry inh – qHTS for Inhibitors of binding or entry into cells for Lassa Virus; 1.2% of 300,000 active; Potency, µM (titrated, usually from 37.9 µM), without a hit: at the top dose activity change, negative = inhibition, most hits filed as inhibitors; AID 540256, 2011; Lassa virus pseudotype entry inhibition, cell reporter; calls by dose curve; tested in HEK293 cells; also: potency is read from the fitted curve at half-maximal effect; nearly all actives have a fitted effect of over 50% in size
# FMDV inh – High Throughput Screening for Foot and Mouth Disease Virus Antivirals. FMDV antiviral cell-based qHTS. Potency, µM (highest dose often 57.9 µM), for the others: top-dose activity change, negative = inhibition, usual class: inhibitors. 1.2% of 410,000 active. AID 1159524, 2015; calls by dose curve; tested in HEK293T cells; also: read-out not given here; potency is read from the fitted curve at half-maximal effect; nearly all actives have a fitted effect of over 45% in size
# Marburg entry inh – qHTS for inhibitors of binding or entry into cells for Marburg Virus; Potency, µM (titrated, usually from 37.8 µM), for the others: at the highest dose activity change, negative = inhibition, most hits filed as inhibitors; 1.8% of 300,000 active; Marburg virus pseudotyped entry inhibition, cell reporter; calls by dose curve; tested in HEK293 cells; also: potency is read from the fitted curve at half-maximal effect
# Starred values were filed as active, the others as inactive; u = inconclusive; x = no result given; [ ] = another dose, or the depositor's remark. % is scaled to controls: 0 for no effect and ±100 for the full control effect.
SMILES,HCMV inh,Lassa entry inh,FMDV inh,Marburg entry inh
CCCC[C@]12Cc3cc(C#N)ccc3[C@H](O1)c1c(c3ccccc3oc1=O)O2,x,x,x,-8%[14.2 µM]
C=CCNC(=O)CN1C(=O)NC(C)(c2ccc(OC)cc2)C1=O (stereo unspecified),-99*,23%,4%,4%[46.1 µM]
COc1ccc(-c2nc3cc(F)ccc3cc2CN(C(=O)c2cccc(OC)c2)C2CC2)cc1,x,x,-11%,x
COc1ccc(NC(=O)Cn2nnc(-c3ccccc3NS(=O)(=O)c3ccccc3)n2)cc1,x,u,u,8.9µM*
COCc1ccc(CN2Cc3ccccc3OC(c3ccccc3OC)C2)o1 (stereo unspecified),x,x,-3%,x
O=C(Nc1ccc(Br)cc1)c1cccc(S(=O)(=O)Nc2cnc3ccccc3c2)c1,-24,u,-22%,2.8µM*
CCC(C(=O)NCCc1ccccc1)n1nc(C)n2c(cc3sccc32)c1=O (stereo unspecified),-8,x,0%,4%[46.1 µM]
S=C(NCc1ccc(Cl)cc1)NC1CCN(Cc2ccccc2)CC1,-89*,u,-25%,6.3µM*
Cc1c(NS(=O)(=O)c2ccccc2)cc(C(C)C)c(O)c1S(=O)(=O)c1ccc(Cl)cc1,-37,-19%[46.1 µM],-3%,11µM*
Nn1c(SC/C=C/c2ccccc2)nnc1-c1ccncc1,-69*,-20%,-24%,22%
C/C(=N\N1CCN(C2c3ccccc3-c3ccccc32)CC1)c1ccncc1,-35,15%,13µM*,8%
CCCCCc1c(-c2cccc(Cl)c2)ncn1CCc1ccccc1OC,-6,x,-27%,x
CC(C)CC(NC(=O)OCc1ccccc1)C(=O)NC(Cc1ccccc1)C(=O)CCl (stereo unspecified),-6,u,25µM*,u
CCN(CC)c1ccc(NC(=O)C(Cc2ccccc2)NS(=O)(=O)c2ccc(Br)s2)c(C)c1 (stereo unspecified),-10,1%[46.1 µM],28%,13%[46.1 µM]
Cc1ccc(Cc2cnc(NC(=O)c3cccs3)s2)cc1,75,u,23%,u
CC1(C(=O)NCCc2c[nH]c3ccccc23)CCN1Cc1csc2ccccc12 (stereo unspecified),-17,x,-16%,x
